About 2,000 (36%) of roughly 5,500 compounds were called active. Another 18% or so got no clear call; they are omitted. No stated cut-off is given here; in the data, active means normalized growth mostly below about 0.91 (no sharp cut-off); inconclusive means no clear call, values can overlap the other calls; inactive means mostly above about 0.92. The list shows a part of the results.
Assay: chemical genetic growth profiling, strain panel (AID 1159580);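 further: tested at 20 µM; growth read once vehicle control cultures reached saturation at 30 °C; 1 = growth at the plate median or of vehicle wells; lower values mean less growth of the strain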
Conditions: S. cerevisiae deletion strains, growth OD

Measured: normalized growth

CCOC(=O)C1=CC2(CC)CCCN3CCc4c(n1c1ccccc41)C32 (configuration not stated)
inactive: locus YAL040C, strain CLN3, active compounds read low 1 | locus YCL061C, strain MRC1 (second series), active compounds read low 1 | locus YDR150W, strain NUM1, active compounds read low 1 | locus YDR363W, strain ESC2, active compounds read low 1 | locus YER002W, strain NOP16, active compounds read low 1.02 | locus YGR078C, strain PAC10, active compounds read low 0.999 | locus YGR229C, strain SMI1, active compounds read low 1.01 | locus YJR075W, strain HOC1, active compounds read low 0.984 | locus YMR307W, strain GAS1, active compounds read low 1.01 | locus YNL153C, strain GIM3, active compounds read low 0.989 | locus YNL175C, strain NOP13, active compounds read low 1.03 | locus YNL197C, strain WHI3, active compounds read low 1.03 | locus YNL224C, strain SQS1, active compounds read low 1.01 | locus YNL322C, strain KRE1, active compounds read low 0.983 | locus YOR083W, strain WHI5 (second series), active compounds read low 1.01 | locus YPL055C, strain LGE1, active compounds read low 1.02 | locus YPL241C, strain CIN2, active compounds read low 0.997

From PubChem BioAssay AID1159580 (chemical genetic matrix, 2015)
